Values joined by “and” are separate entries in the source; they are usually repeats but may differ in a detail not shown here. Identical values can stand only once. This is part of a sample that, as a whole, favours compounds with a hit. Of some 83,000 tested, about 20% had one in any assay.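 Treatment: one concentration, 48 hours, 96-well format. Scoring: percent growth, with anything below 10 considered active.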 Values without a mark were called inactive. Active and inactive are the calls of the source.
How the values were obtained:
Assay in all cases: NCI-60 one-dose screen, 48 h (100 = growth as untreated, 0 = no growth, -100 = all killed)
Conditions in all cases: 10 µM unless noted
SR leukemia = tested on: SR leukemia
RPMI-8226 leukemia = tested on: RPMI-8226 leukemia
OVCAR-8 ovarian = tested on: OVCAR-8 ovarian
OVCAR-5 ovarian = tested on: OVCAR-5 ovarian
OVCAR-4 ovarian = tested on: OVCAR-4 ovarian
SK-OV-3 ovarian = tested on: SK-OV-3 ovarian
IGROV1 ovarian = tested on: IGROV1 ovarian
OVCAR-3 ovarian = tested on: OVCAR-3 ovarian
HS 578T breast = tested on: HS 578T breast
NCI/ADR-RES ovarian = tested on: NCI/ADR-RES ovarian

Structure (SMILES)	growth (SR leukemia)	growth (RPMI-8226 leukemia)	growth (OVCAR-8 ovarian)	growth (OVCAR-5 ovarian)	growth (OVCAR-4 ovarian)	growth (SK-OV-3 ovarian)	growth (IGROV1 ovarian)	growth (OVCAR-3 ovarian)	growth (HS 578T breast)	growth (NCI/ADR-RES ovarian)
c1ccc2c(c1)OC1OC2Oc2ccccc21	76.1%	106%	104%	103%	105%	102%	97%	101%	92.9%	95.7%
CCN(CCNS(C)(=O)=O)c1ccc(N)c(C)c1	94.9%	59.9% and 110%	78.1% and 97.5%		69.6% and 102%	98.6% and 96%	70.3% and 68.9%	25.5% and 77.8%	115% and 103%	90.2% and 96.9%
CCCCNc1ccc(Nc2ccccc2)cc1	62.3%	-25% (active)	74.2%	103%	39%		58.7%	66%	105%	86.4%
CC(C)(O)C(=O)O	119%	103%	109%	99.7%	105%	97.9%	101%	109%	102%	111%
NN1CCOC(c2ccccc2)C1 (stereo not given)	29.8%	97.8%	103%		119%	106%	122%	106%	99.5%	105%
c1ccc(CNCCNCc2ccccc2)cc1	95.3%	101%	124%		103%	107%	120%	121%	114%	112%
Cc1cc(-c2cc(C)c(O)c(C)c2)cc(C)c1O		79.4%	95%				100%	97.2%	85.1%	76%
Nc1ncnc2c1ncn2C1OC(COP(=O)(O)O)C(O)C1O (stereo not given)	111%	106%	111%		126%	114%		124%		109%
CN(C)CC1CCCCCC(CN(C)C)C1=O (stereo not given)	5.93% (active)	13.1%	80.3%		79%	107%	34.2%	-12.7% (active)	85.8%	88.3%
CCCCOC(=O)/C=C\C(=O)NC(N)=O	-22.3% (active)	39.5%	71.1%		93.4%	111%	74.1%	87.7%	99.1%	90.8%
OCC1OC(O)C(O)C(O)C1O (stereo not given)	106%	110%	108%		103%	109%	126%	120%	116%	101%
Cl	104%	115%	98.6%		125%	115%	120%	119%	108%	102%
